The values that follow come from PubChem BioAssay (NCI).

The structures appear in SMILES notation. The panel holds about 83,000 compounds, 20% with a hit somewhere; the sample as a whole holds those more often.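 Single-dose data. Exposure time 48 hours. Values below 10 considered active.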 Calls of active or inactive are those of the source.

The subject of the assay is LOX IMVI melanoma. Kind of assay: NCI-60 one-dose screen, 48 h (100 = growth as untreated, 0 = no growth, -100 = all killed). The note with it: 10 µM unless noted.
In the case of `CC1=CNNc2c3ncnc-3ncn21`, the growth is 106% (inactive).
Then `CCN(CC)c1cc(/C=C/c2ccc(OC)c(OC)c2)nc2cc(F)c(F)cc12`, with 25.9% (inactive); and `CCCCCCCCCCCCOB(OCCCCCCCCCCCC)OCCCCCCCCCCCC`, with 89.7% (inactive).
With `c1ccn2nnnc2c1`, the growth was 91.9% (inactive).
Then `Nc1c(C(=O)Nc2c(Cl)cccc2Cl)sc2nc3c(cc12)CCCCC3`, with 58.6% (inactive); and `COc1ccc(-n2c(C)cc(-c3ccccc3)c2C)cc1`, with 42.1% (inactive); and `COc1cc2c(cc1OC)C1(C)N(CC2)C(=O)OC1(C)C` (stereo unspecified), with 96.3% (inactive).
Then `COc1ccc(/C=C/c2nc(N3CCOCC3)c3nc(Cl)c(Cl)cc3n2)cc1OC`, with 97.2% (inactive); and `Cc1cccc(NC(=O)c2sc3nc4c(cc3c2N)CCCC4)c1`, with 40.3% (inactive).
With `O=C(/C=C/c1ccccc1)n1c(-c2ccc(Cl)cc2)nc2ccccc21` the figure was -82.9% (active); with `COc1cc(Cn2c(-c3nonc3N)nc3ccccc32)ccc1C`, 42.6% (inactive).
For `Clc1ccc(-c2nc(-c3ccco3)cn3ccnc23)cc1`, the growth is 55.2% (inactive).
Then `Oc1ccc(N=Cc2ccccc2)cc1`, with 95.3% (inactive); and `CCCCCc1c(C)[nH]c(/C=c2\[nH]/c(=C3/C=c4ccccc4=N3)cc2OC)c1C`, with -85.2% (active).
For `COc1cc2nc(Cl)nc(NCCO)c2cc1OC`, the growth is 97.7% (inactive).
In the case of `CCC1CCc2nc3sc(C(=O)Nc4ccccc4C)c(N)c3cc2C1` (stereo unspecified), the growth was 35% (inactive).
Then `Cc1cc(Nc2nc(C(=O)Nc3ccccc3)nc3ccccc23)n[nH]1`, with 54% (inactive).
With `c1ccc2nc(-c3ccc4ccccc4n3)ccc2c1` the figure was 92.2% (inactive); with `Clc1nc2ccccc2nc1CI`, 8.23% (active); with `Cc1cccc(NC(=O)c2sc3nc4c(cc3c2N)CCC4)c1C`, 24.5% (inactive).
With `Clc1cccc(Cl)c1Cn1c(-c2cncs2)nc2ccccc21` the figure was 85% (inactive); with `Clc1ccc(/C=C/c2nc(N3CCOCC3)c3nc(Cl)c(Cl)cc3n2)cc1`, 99.8% (inactive); with `Cc1cc(Nc2nc(-c3ccc(F)cc3)nc3ccccc23)n[nH]1`, 32.6% (inactive).
For the compound `COC(=O)[C@H]1[C@H](OC)[C@@H](OC(=O)/C=C/c2ccncc2)CC2CN3CCc4c([nH]c5cc(OC)ccc45)[C@@H]3C[C@@H]21` (stereo partly specified), the growth was 50.4% (inactive).
With `CN(C)c1ncc(-c2ccc(C(F)(F)F)cc2)c(NC2CCCCCC2)n1` the figure was 66.2% (inactive); with `CC(=O)Nc1ccc(S(=O)(=O)N2C(=O)CCC2C(=O)Nc2ccccc2)cc1` (stereo unspecified), 29.9% (inactive).
